# Results with a measured potency or affinity are listed apart. The source made the active and inactive calls. How the calls were made is not given here.
# Assay: HeLa cell cytotoxicity, dose response, cytotoxicity control, 48 h, plate reader, cherry-picks (AID 504942)
# Conditions: series mostly up to 38 µM; activity change, negative = toxicity: at the top concentration
row,SMILES,"activity change, negative = toxicity"
1,O=[N+]([O-])c1ccc(N2CCCC2)nc1,-11.1% (inactive)
2,N#CCn1c(C2CCCCC2)nc2ccccc2c1=O,5.78% (inactive)
3,COC(=O)c1ccc(OC(=O)c2cccs2)cc1,-6.4% (inactive)
4,Cc1cc(S(=O)(=O)NCC2CC2)c(Cl)cc1Cl,7.44% (inactive)
5,Cc1ccc2nc(-c3ccc4c(c3)OCCO4)cn2c1,-0.368% (inactive)
6,O=C1N[C@@H](Cc2ccccc2)[C@@H](c2ccco2)O1,4.94% (inactive)
7,Cc1cc(NC(=O)c2cc([N+](=O)[O-])ccc2Cl)no1,18.1% (inactive)
8,O=CN(c1ccccc1)c1ccc2ccccc2c1,0.446% (inactive)
9,O=C(NC1CCCCCCC1)c1cccc(Cl)c1,-9.91% (inactive)
10,CC(C)(C)NC(=O)c1cc(Cl)ccc1[N+](=O)[O-],-3.32% (inactive)
11,Cc1cccc(NC(=O)Nc2cc(C)on2)c1,7.03% (inactive)
12,O=C(NCC1CC1)c1cc([N+](=O)[O-])cc([N+](=O)[O-])c1,2.77% (inactive)
13,O=CNC1(c2ccccc2)CCCCC1,4.94% (inactive)
14,C=CCOC(=O)c1ccc(-n2cnc(C)n2)nc1,1.26% (inactive)
15,COc1ccccc1C(C#N)c1cccc(Cl)n1 (stereo not given),-6.54% (inactive)
16,CSc1nnc(-c2ccc([N+](=O)[O-])cc2)o1,8.43% (inactive)
17,Cc1cc(NC(=O)c2c(F)c(F)c(F)c(F)c2F)no1,8.16% (inactive)
18,Cc1ccc(S(=O)c2ccc(C)cc2)cc1,7.24% (inactive)
19,CCOC(=O)c1ccc(-c2ccc(CO)o2)cc1,-1.41% (inactive)
20,CCC(C)NS(=O)(=O)c1ccc(OC)c(Cl)c1Cl (stereo not given),-0.92% (inactive)
21,CCCCCC1CC(COc2ccccc2)OC1=O (stereo not given),-6.43% (inactive)
22,CCOc1ccc(-n2cccc2C=O)cc1,9.37% (inactive)
23,CCOC(=O)c1cnc(-c2ccccc2)nc1N,-7.36% (inactive)
24,N#CC(c1cccc(Cl)c1)c1ncc(C(F)(F)F)cc1Cl (stereo not given),-0.874% (inactive)
25,CCOC(=O)c1cc2c(s1)-c1c(C)cccc1OC2,-19.9% (inactive)
26,O=C(NC1CCS(=O)(=O)C1)c1cccc(Br)c1 (stereo not given),-10.4% (inactive)
27,N#CC(c1ccc(Cl)cc1)c1ncc(C(F)(F)F)cc1Cl (stereo not given),-7.56% (inactive)
28,O=[N+]([O-])c1ccc(-c2cccnc2)cc1,7.75% (inactive)
29,COC(=O)c1ccc(OC(=O)c2ccco2)cc1,-5.76% (inactive)
30,O=C(/C=C/c1cccs1)c1cc(Cl)ccc1O,-1.83% (inactive)
